Among the test systems are SK-MEL-2 melanoma; EKVX NSCLC; SN12C renal; UO-31 renal; TK-10 renal; ACHN renal; CAKI-1 renal; CCRF-CEM leukemia; MOLT-4 leukemia; SR leukemia; OVCAR-8 ovarian; OVCAR-5 ovarian; OVCAR-4 ovarian; SK-OV-3 ovarian; IGROV1 ovarian; OVCAR-3 ovarian; HS 578T breast; NCI/ADR-RES ovarian.
Holding throughout (experiment): NCI-60 one-dose screen, 48 h (100 = growth as untreated, 0 = no growth, -100 = all killed)
Holding throughout (conditions): 10 µM

Eight compounds from PubChem BioAssay (NCI) can be followed below.

About 83,000 compounds went through this panel and 20% of them were active in at least one assay; those are over-represented in the sample as a whole.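 How to read the values: 0–100, growth inhibition (40 = 60% inhibited); 0, no net growth; -100 to 0, cell death (-40 = 40% of starting cells died; -100 = all dead).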 Values without a mark were called inactive. Active and inactive are the calls of the source. The calls were made as follows: active = growth percent below 10; inactive = the rest.

As for `COc1ccc(C(=O)c2ccccc2CN2C(=O)c3ccccc3C2=O)cc1`, the growth in the assay with SK-MEL-2 melanoma was 103%; in the assay with EKVX NSCLC it was 101%; in the assay on SN12C renal it was 105%; in the assay on UO-31 renal, 75.1%; in the assay with TK-10 renal, 104%; in the assay with ACHN renal it was 102%. For the same compound, the growth is 102% in the assay with CAKI-1 renal; 91.5% in the assay on CCRF-CEM leukemia; 87% in the assay on MOLT-4 leukemia; 91.8% with SR leukemia; 97% in the assay on OVCAR-8 ovarian; 109% in the assay with OVCAR-5 ovarian. Moreover, the growth is 105% in the assay with OVCAR-4 ovarian; 109% in the assay on SK-OV-3 ovarian; 101% in the assay on IGROV1 ovarian; 105% in the assay with OVCAR-3 ovarian; 105% with HS 578T breast; 95.5% with NCI/ADR-RES ovarian.

With `COc1ccccc1-n1c(-c2sc(NC(C)=O)nc2C)n[nH]c1=S`, the growth was 106% in the assay with SK-MEL-2 melanoma; 67.6% in the assay on EKVX NSCLC; 101% with SN12C renal; 70.1% in the assay on UO-31 renal; 130% in the assay on TK-10 renal; 108% in the assay with ACHN renal. Besides, the growth in the assay with CAKI-1 renal was 81%; in the assay on CCRF-CEM leukemia, 97.3%; with MOLT-4 leukemia, 92.9%; with SR leukemia, 79.5%; in the assay on OVCAR-8 ovarian it was 108%; with OVCAR-5 ovarian, 109%. Further, the growth is 106% in the assay with OVCAR-4 ovarian; 109% with SK-OV-3 ovarian; 106% with IGROV1 ovarian; 135% in the assay on OVCAR-3 ovarian; 121% in the assay on HS 578T breast; 106% in the assay on NCI/ADR-RES ovarian.

With `Cc1cc(O)ccc1C1=NN(c2ccc(S(C)(=O)=O)cc2)C(=O)CC1`, the growth was 68.7% in the assay with SK-MEL-2 melanoma; 72.2% with EKVX NSCLC; 90.3% in the assay on SN12C renal; 48.8% in the assay on UO-31 renal; 105% with TK-10 renal; 79.7% in the assay with ACHN renal. Moreover, the growth is 25.4% in the assay on CAKI-1 renal; 69.7% with CCRF-CEM leukemia; 52.7% in the assay with MOLT-4 leukemia; 12.3% in the assay with SR leukemia; 92.3% with OVCAR-8 ovarian; 98.1% with OVCAR-5 ovarian. The growth is 98% in the assay with OVCAR-4 ovarian; 85% in the assay on SK-OV-3 ovarian; 43.5% in the assay with IGROV1 ovarian; 65.1% in the assay on OVCAR-3 ovarian; 86.9% with HS 578T breast; 40.6% in the assay on NCI/ADR-RES ovarian.

Consider `Cc1c2cnccc2c(C)c2c1c1cc(O)ccc1n2C(C)C`, for which the growth in the assay on SK-MEL-2 melanoma is -14.4% (active); in the assay with EKVX NSCLC it was 9.67% (active); in the assay with SN12C renal, -6.79% (active); in the assay on UO-31 renal it was -3.92% (active); in the assay on TK-10 renal, 56.2%; with ACHN renal, -1.61% (active). Besides, the growth in the assay on CAKI-1 renal was 15.6%; with MOLT-4 leukemia, -4.53% (active); in the assay on SR leukemia it was -17.1% (active); with OVCAR-8 ovarian it was 7.98% (active); in the assay on OVCAR-5 ovarian, 69.2%; in the assay on OVCAR-4 ovarian, 25%. For the same compound, the growth with SK-OV-3 ovarian is -15.7% (active); in the assay with IGROV1 ovarian, 7.7% (active); in the assay on OVCAR-3 ovarian, 21.5%; in the assay with HS 578T breast it was 3.64% (active); in the assay on NCI/ADR-RES ovarian, 1.26% (active).

As to `O=C1NC(=O)c2c(CCCSc3nc4ccccc4c(=O)n3CCc3ccccc3)cccc21`, the growth was 105% in the assay on SK-MEL-2 melanoma; 16.3% in the assay with EKVX NSCLC; 91.7% with SN12C renal; 70.6% with UO-31 renal; 124% with TK-10 renal; 69.9% in the assay with ACHN renal. Further, the growth was 18.5% with CAKI-1 renal; 96% in the assay with CCRF-CEM leukemia; 81.3% in the assay with MOLT-4 leukemia; 83.7% with OVCAR-8 ovarian; 102% in the assay with OVCAR-5 ovarian; 60.7% in the assay with OVCAR-4 ovarian. The growth in the assay on SK-OV-3 ovarian was 86.2%; in the assay on IGROV1 ovarian it was 97.4%; in the assay with OVCAR-3 ovarian it was 115%; in the assay with HS 578T breast it was 74.1%; in the assay on NCI/ADR-RES ovarian, 79.8%.

For the compound `COc1cc2c3c(n(C4CCN(C)CC4)c(=O)c2cc1OC)-c1cc2c(cc1C3=O)OCO2`, the growth in the assay with SK-MEL-2 melanoma is 80.8%; in the assay on EKVX NSCLC it was 69.4%; in the assay with SN12C renal, 43.4%; in the assay with UO-31 renal, 52.4%; with TK-10 renal, 86.9%; with ACHN renal it was 57.2%. For the same compound, the growth with CAKI-1 renal is 75.6%; in the assay with MOLT-4 leukemia, 29.5%; in the assay on SR leukemia, 7.92% (active); with OVCAR-8 ovarian it was 19.4%; in the assay on OVCAR-5 ovarian, 138%; in the assay on OVCAR-4 ovarian, 84.9%. Moreover, the growth is 48.7% in the assay with SK-OV-3 ovarian; 66.9% with IGROV1 ovarian; -72% (active) in the assay with OVCAR-3 ovarian; 109% in the assay with HS 578T breast; 64% with NCI/ADR-RES ovarian.

Take `COc1ccc2nc(Cl)c(Cn3nnc(Cc4ccccc4)n3)cc2c1`: the growth is 49.6% with SK-MEL-2 melanoma; 24.5% in the assay on EKVX NSCLC; 57.3% in the assay with SN12C renal; 14.7% in the assay on UO-31 renal; 34.9% in the assay on TK-10 renal; 41.5% in the assay with ACHN renal. Moreover, the growth in the assay on CAKI-1 renal is 43.9%; in the assay with MOLT-4 leukemia, 10.3%; in the assay on SR leukemia, 22.9%; in the assay on OVCAR-8 ovarian it was 40.5%; in the assay with OVCAR-5 ovarian, 82.8%; with OVCAR-4 ovarian it was 19.7%. The growth in the assay on SK-OV-3 ovarian was 49.4%; in the assay on IGROV1 ovarian it was 43.2%; in the assay on OVCAR-3 ovarian, 49.8%; in the assay with HS 578T breast it was 68.9%; with NCI/ADR-RES ovarian it was 20.1%.

As for `COc1ccc(-c2nn(-c3cccc(Cl)c3)cc2-c2nc(N)[nH]c(=O)c2C#N)cc1`, the growth in the assay on SK-MEL-2 melanoma was 70.9%; in the assay with EKVX NSCLC it was 31.8%; with SN12C renal it was 84.9%; with UO-31 renal, 29.7%; with TK-10 renal, 110%; in the assay on ACHN renal, 87.5%. For the same compound, the growth in the assay on CAKI-1 renal is 30.6%; in the assay on CCRF-CEM leukemia, 61.6%; in the assay on MOLT-4 leukemia it was 53.7%; in the assay with SR leukemia, 19.3%; in the assay on OVCAR-8 ovarian it was 96.4%; in the assay on OVCAR-5 ovarian, 94.3%. In addition, the growth in the assay with OVCAR-4 ovarian is 85.7%; in the assay with SK-OV-3 ovarian it was 90%; in the assay with IGROV1 ovarian, 61%; in the assay on OVCAR-3 ovarian, 106%; in the assay with HS 578T breast it was 76.6%; in the assay on NCI/ADR-RES ovarian, 66.3%.
